Experimental data: PubChem BioAssay AID1159580 (chemical genetic matrix, 2015)
Among all 5,500 compounds or so, about 2,000 (36%) were called active. Roughly 18% stayed inconclusive and do not appear here. Rule as the data show it: active = normalized growth mostly below about 0.91 (no sharp cut-off); inconclusive = no clear call, values can overlap the other calls; inactive = mostly above about 0.92. Some of the results follow.

Experiment: chemical genetic growth profiling, strain panel (AID 1159580);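 also: tested at 20 µM; growth read once vehicle control cultures reached saturation at 30 °C; 1 = growth at the plate median or of vehicle wells; lower values mean less growth of the strain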
Conditions: S. cerevisiae deletion strains, growth OD

Measured: normalized growth

O=C(O)CS
inactive: locus YHR030C, strain SLT2, stronger effect = lower value 1.05 | locus YHR079C, strain IRE1, stronger effect = lower value 1.02 | locus YJL095W, strain BCK1, stronger effect = lower value 1.04 | locus YJR066W, strain TOR1, stronger effect = lower value 0.941 | locus YLR113W, strain HOG1, stronger effect = lower value 1.07 | locus YNL183C, strain NPR1, stronger effect = lower value 1.02 | locus YOR231W, strain MKK1, stronger effect = lower value 1.08 | locus YPL256C, strain CLN2, stronger effect = lower value 1.05
